The record followed here is PubChem BioAssay (Tox21).

A number with no mark means an inactive call. Inconclusive results are not listed. Calls of active or inactive are those of the source. Unless noted, the call rests on the fitted dose curve; in most records, active means well fitted curve in the direction sought with a large enough effect in the repeat runs; inconclusive means weak or mixed curves; inactive means no such curve, though single readings can be large; an effect the other way counts as inactive or inconclusive.

For test [1], the target named is Progesterone receptor (Homo sapiens) (UniProt P06401). The experiment in a line: qHTS assay to identify small molecule agonists of the progesterone receptor (PR) signaling pathway (AID 1346784; calls by dose curve; further: nearly all actives have a fitted effect of over 30% in size). In short, it runs like this: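 PR-UAS-bla HEK 293T cells (beta-lactamase reporter under UAS) in 2% charcoal-stripped FBS, dosed with 23 nL compound after 6 hr, incubated 16hr at 37C. LiveBLAzer B/G FRET substrate added, fluorescence read after 2 hours.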
Background: qHTS replaces the single test concentration by a dilution series.

Test [2] shares this target. The experiment in a line: qHTS assay to identify small molecule antagonists of the progesterone receptor (PR) signaling pathway (AID 1346795; active means well fitted inhibition curve with a large enough effect in the signal ratio in the repeat runs, not every such curve was filed as active; the % refers to the signal ratio). The method in brief:
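PR-UAS-bla HEK293T cells with beta-lactamase reporter under UAS control, in 2% charcoal-stripped FBS, treated with compounds plus 1 nM promegestone (R5020, final) for 16 hr at 37C. Read-out: FRET beta-lactamase substrate fluorescence after 2 hr at room temperature.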

Test [3] in a line: qHTS assay to identify small molecule antagonists of the progesterone receptor (PR) signaling pathway - cell viability counter screen (AID 1346798). Further: series mostly up to about 92 µM; nearly all actives have a fitted effect of over 50% in size. The method in brief: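 PR-UAS-bla HEK293T cells, 3,000/well in 2% charcoal-stripped FBS medium, dosed with compounds plus R5020 agonist and incubated 16 h at 37C. Viability then measured in the same wells by CellTiter-Glo luminescence after 30 min at RT.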

A short description of test [4]: qHTS assay to identify small molecule agonists of the progesterone receptor (PR) signaling pathway - cell viability counter screen (AID 1346799; calls by dose curve; further: nearly all actives have a fitted effect of over 45% in size). The method in brief: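 Counter screen in the PR-UAS-bla HEK293T wells (2% charcoal-stripped FBS, 16 h compound exposure at 37 C) after the bla read. CellTiter-Glo added, 30 min at room temperature, luminescence read as cell viability.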

Test [5] can be described thus: qHTS assay to identify small molecule antagonists of the TGF-beta/Smad signaling pathway - cell viability counter screen (AID 1346824). Further: nearly all actives have a fitted effect of over 50% in size. Further: potency means the concentration at half of the fitted maximal effect. In short, it runs like this:
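SBE-bla HEK 293T cells were plated overnight at 37 C, then given compounds in DMSO plus TGF-beta1 (added as 0.25 ng/mL solution) for 5 hr. After the bla read, CellTiter-Glo was added to the same wells and luminescence read after 30 min at room temperature.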

Test [6] is described as follows: qHTS assay to identify small molecule agonists of the TGF-beta/Smad signaling pathway - cell viability counter screen (AID 1346829). Further: top concentration of the series differs between compounds; nearly all actives have a fitted effect of over 45% in size. In short, it runs like this:
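HEK 293T SBE-bla line, 5 hr compound exposure at 37 C, multiplexed CellTiter-Glo viability read by luminescence.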

Test [7] is described as follows: qHTS assay to identify small molecule agonists of the TGF-beta/Smad signaling pathway (AID 1346859; active means well fitted activation curve with a large enough effect in the signal ratio in the repeat runs, not every such curve was filed as active; the % refers to the signal ratio; further: series mostly up to about 77 µM). In short, it runs like this: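 SBE-bla HEK293T cells plated overnight, then compound exposure for 5 h at 37 C. Beta-lactamase reporter read with LiveBLAzer B/G FRET substrate after 2 h at room temperature, fluorescence at 405 nm excitation, 460/530 nm emission.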

For test [8], the target named is Thyrotropin-releasing hormone receptor (Homo sapiens) (UniProt P34981). The test is described as follows: qHTS assay to identify small molecule agonists of the thyrotropin-releasing hormone receptor (TRHR) signaling pathway (AID 1346891; calls by dose curve; further: series mostly up to about 58 µM). The method in brief: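 HEK293 cells expressing TRHR plated 18 h at 37 C/5% CO2, calcium dye-loaded 2 h at 37 C, then compound added (agonist mode); kinetic calcium fluorescence read 3 min at 1 s intervals; 15 concentrations in triplicate.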

Test [9] is described as follows: Human pregnane X receptor (PXR) small molecule agonists, qHTS cell viability counter screen (AID 1346977). Further: nearly all actives have a fitted effect of over 50% in size. The method in brief:
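PXR-Luc HepG2 cells (2,000/well, 5% charcoal-stripped FBS) preincubated 5 hr, then exposed to compounds 24 hr at 37 C. Viability read in the same wells by CellTiter-Fluor fluorescence, reagent added at 23 hr, 1 hr incubation.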

Test [10] is described as follows: Caspase-3/7 induction in HepG2 cells by small molecules, qHTS assay (AID 1346978). Further: nearly all actives have a fitted effect of over 15% in size. The method in brief:
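Wild-type HepG2 cells (2,000/well) were settled 5 h at 37 C, 5% CO2, then exposed to compounds in DMSO for 17 h. Caspase-3/7 activity was read by luminescence 30 min after adding Caspase-Glo 3/7 reagent at room temperature.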

A short description of test [11]: Caspase-3/7 induction in CHO-K1 cells by small molecules, qHTS cell viability counter screen (AID 1346979). Further: nearly all actives have a fitted effect of over 35% in size. The method in brief:
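Wild-type CHO-K1 cells (1,500/well) treated with compound after 5 h plating; after 16 h at 37C, viability read as CellTiter-Fluor fluorescence following 1 h reagent incubation, in the same wells as the caspase read.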

Test [12] can be described thus: Caspase-3/7 induction in CHO-K1 cells by small molecules, qHTS assay (AID 1346980). Further: nearly all actives have a fitted effect of over 15% in size. The method in brief: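 Wild-type cells were seeded at 1,500 per well and settled 5 hr at 37 C, 5% CO2, then exposed to DMSO-dissolved compounds for 17 hr. Caspase-Glo 3/7 reagent was added, and luminescence was read after 30min at room temperature.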
Test [13] is described as follows: Caspase-3/7 induction in HepG2 cells by small molecules, qHTS cell viability counter screen (AID 1346981). Further: series mostly up to about 92 µM; nearly all actives have a fitted effect of over 30% in size. In short, it runs like this:
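In this quantitative HTS counter screen, compounds delivered in DMSO were left on unmodified HepG2 cells for 16 hr at 37 C. Viability was then determined fluorometrically with CellTiter-Fluor, in parallel with caspase-3/7 induction in the same wells.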

Test [14] has as its target Nuclear receptor subfamily 1 group I member 2 (Homo sapiens) (UniProt O75469). The test is described as follows: Human pregnane X receptor (PXR) small molecule agonists, qHTS assay (AID 1346982). Further: nearly all actives have a fitted effect of over 35% in size. The method in brief:
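Reporter HepG2 cells expressing PXR-Luc are cultured in charcoal-stripped FBS (5%), treated with compounds for 24 hr at 37 C, and assayed by ONE-Glo luminescence after 30 min at room temperature.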

The target of test [15] is Cytochrome P450 2D6 (Homo sapiens) (UniProt P10635). The test is described as follows: Cytochrome P450 Family 2 Subfamily D Member 6 (CYP2D6) small molecule antagonists: luciferase reporter qHTS assay (AID 1671196). Further: nearly all actives have a fitted effect of over 50% in size. Further: potency means the concentration at half of the fitted maximal effect. The method in brief:
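Test chemicals meet CYP2D6 plus proluciferin substrate (10 min, RT); NADPH regenerating solution then drives turnover for 1 h. Detection reagent halts the reaction; luminescence measured after 20 min.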
On the technique in general: In a reporter assay the amount or activity of a reporter protein is the signal.

For test [16], the target named is Cytochrome P450 2C19 (Homo sapiens) (UniProt P33261). The experiment in a line: Cytochrome P450 Family 2 Subfamily C Member 19 (CYP2C19) small molecule antagonists: luciferase reporter qHTS assay (AID 1671197). Further: nearly all actives have a fitted effect of over 65% in size. Further: potency means the concentration at half of the fitted maximal effect. The method in brief: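 First, compounds are pinned into enzyme-substrate mix and held 10 min at room temperature. Second, NADPH regeneration solution is added and plates incubate 1 h at 37C. Third, detection reagent is added and luminescence read after 20 min.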

Test [17] deals with Thyrotropin-releasing hormone receptor (Homo sapiens) (UniProt P34981). The test is described as follows: qHTS assay to identify small molecule antagonists of the thyrotropin-releasing hormone receptor (TRHR) signaling pathway (AID 1346877; active means well fitted inhibition curve with a large enough effect in the repeat runs, not every such curve was filed as active; further: series mostly up to about 51 µM). The method in brief: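 Kinetic fluorescence (3 min, 1 s resolution) following stimulation with TRH at 1 nM final; HEK293 cells bearing human TRHR; 5 min compound preincubation at RT; concentration-response over 15 points, triplicates.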

In test [18] the target is Nuclear receptor subfamily 1 group I member 2 (Rattus norvegicus) (UniProt Q9R1A7). The test is described as follows: Rat pregnane X receptor (rPXR) activation by small molecules, qHTS assay (AID 1346983). Further: nearly all actives have a fitted effect of over 20% in size. The settings on record: rPXR luciferase reporter cells, One-Glo luminescence, 24 h; hits give high values. The method in brief: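 Cell-based rPXR luciferase reporter assay, 2,000 cells per well, rested 5hr at 37 C before compound addition in DMSO, then 24 hr at 37 C. One-Glo reagent was added and luminescence read after 30 min at room temperature.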

Test [19] has as its target Nuclear receptor subfamily 1 group I member 2 (Homo sapiens) (UniProt O75469). The test is described as follows: CYP3A4 induction through human pregnane X receptor (PXR) by small molecules, qHTS assay (AID 1346984). Further: nearly all actives have a fitted effect of over 40% in size. In short, it runs like this: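 Induction measured in HepG2-based DPX-2 cells co-expressing human PXR and a CYP3A4 promoter-driven luciferase. After a 24-hour compound exposure, cells received CYP3A4 luciferin substrate at 3uM final for 3 hours, and light output was then recorded.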

Test [20] shares this target. The test is described as follows: Human pregnane X receptor (PXR) activation by small molecules, qHTS assay (AID 1346985). Further: nearly all actives have a fitted effect of over 40% in size. In short, it runs like this: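 DPX-2 cells (HepG2 co-transfected with a PXR response element and a CYP3A4-promoter luciferase construct) were seeded at 2,000 per well, rested 5 hr at 37C, then exposed to DMSO-dissolved compounds for 24 hr. Activation was read as luciferase luminescence.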
On the % scale 0 is the no-effect control and ±100 the full control effect.

Chain of Progesterone receptor (Homo sapiens) (P06401 whole entry, looked up): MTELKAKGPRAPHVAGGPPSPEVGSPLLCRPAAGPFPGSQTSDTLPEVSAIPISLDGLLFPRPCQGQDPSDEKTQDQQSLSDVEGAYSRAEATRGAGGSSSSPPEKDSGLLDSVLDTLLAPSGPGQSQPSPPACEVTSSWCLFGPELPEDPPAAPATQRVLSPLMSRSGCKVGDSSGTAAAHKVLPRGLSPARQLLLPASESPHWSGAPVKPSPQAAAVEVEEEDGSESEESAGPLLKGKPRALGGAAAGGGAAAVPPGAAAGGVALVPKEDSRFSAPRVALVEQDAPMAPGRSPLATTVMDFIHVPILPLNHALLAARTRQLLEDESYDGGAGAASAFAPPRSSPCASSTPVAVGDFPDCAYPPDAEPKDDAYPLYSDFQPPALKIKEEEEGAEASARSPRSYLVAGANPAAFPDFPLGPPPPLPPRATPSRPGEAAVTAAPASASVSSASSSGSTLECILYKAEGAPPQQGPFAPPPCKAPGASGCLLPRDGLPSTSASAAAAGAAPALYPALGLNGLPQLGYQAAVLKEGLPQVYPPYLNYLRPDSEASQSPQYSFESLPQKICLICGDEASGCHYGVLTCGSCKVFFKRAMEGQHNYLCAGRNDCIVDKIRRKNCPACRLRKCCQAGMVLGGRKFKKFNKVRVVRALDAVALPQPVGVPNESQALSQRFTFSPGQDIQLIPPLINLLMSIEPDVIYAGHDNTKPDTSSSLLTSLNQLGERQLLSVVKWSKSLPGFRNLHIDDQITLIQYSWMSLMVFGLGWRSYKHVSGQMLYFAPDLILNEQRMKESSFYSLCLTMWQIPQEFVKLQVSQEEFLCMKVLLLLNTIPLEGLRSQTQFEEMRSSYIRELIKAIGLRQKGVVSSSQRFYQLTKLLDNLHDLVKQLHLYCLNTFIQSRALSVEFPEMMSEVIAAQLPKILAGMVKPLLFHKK
Chain of Thyrotropin-releasing hormone receptor (Homo sapiens) (P34981 whole entry, looked up): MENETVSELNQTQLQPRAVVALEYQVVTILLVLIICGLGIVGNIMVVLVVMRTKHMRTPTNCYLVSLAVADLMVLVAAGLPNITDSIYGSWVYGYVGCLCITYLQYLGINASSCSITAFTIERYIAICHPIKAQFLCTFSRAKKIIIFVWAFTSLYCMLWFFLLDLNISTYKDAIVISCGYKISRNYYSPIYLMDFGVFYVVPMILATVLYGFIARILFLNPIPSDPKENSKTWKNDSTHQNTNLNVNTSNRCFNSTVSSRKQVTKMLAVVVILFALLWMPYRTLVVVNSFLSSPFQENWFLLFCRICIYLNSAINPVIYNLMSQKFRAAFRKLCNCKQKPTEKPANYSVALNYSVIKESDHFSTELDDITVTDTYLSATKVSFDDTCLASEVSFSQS
Chain of Cytochrome P450 2C19 (Homo sapiens) (P33261 whole entry, looked up): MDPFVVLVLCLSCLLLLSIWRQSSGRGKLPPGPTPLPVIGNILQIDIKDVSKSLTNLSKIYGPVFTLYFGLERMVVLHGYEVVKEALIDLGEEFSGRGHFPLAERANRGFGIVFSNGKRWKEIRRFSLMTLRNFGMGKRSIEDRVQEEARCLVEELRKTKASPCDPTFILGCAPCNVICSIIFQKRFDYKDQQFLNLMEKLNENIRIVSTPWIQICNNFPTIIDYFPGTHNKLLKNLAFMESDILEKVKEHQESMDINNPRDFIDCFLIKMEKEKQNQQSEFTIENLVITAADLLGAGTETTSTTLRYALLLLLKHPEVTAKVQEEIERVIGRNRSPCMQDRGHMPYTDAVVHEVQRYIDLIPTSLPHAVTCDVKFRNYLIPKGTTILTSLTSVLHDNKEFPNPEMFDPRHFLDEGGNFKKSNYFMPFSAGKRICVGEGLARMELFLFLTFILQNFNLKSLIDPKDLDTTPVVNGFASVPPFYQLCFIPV
Chain of Nuclear receptor subfamily 1 group I member 2 (Homo sapiens) (O75469 whole entry, looked up): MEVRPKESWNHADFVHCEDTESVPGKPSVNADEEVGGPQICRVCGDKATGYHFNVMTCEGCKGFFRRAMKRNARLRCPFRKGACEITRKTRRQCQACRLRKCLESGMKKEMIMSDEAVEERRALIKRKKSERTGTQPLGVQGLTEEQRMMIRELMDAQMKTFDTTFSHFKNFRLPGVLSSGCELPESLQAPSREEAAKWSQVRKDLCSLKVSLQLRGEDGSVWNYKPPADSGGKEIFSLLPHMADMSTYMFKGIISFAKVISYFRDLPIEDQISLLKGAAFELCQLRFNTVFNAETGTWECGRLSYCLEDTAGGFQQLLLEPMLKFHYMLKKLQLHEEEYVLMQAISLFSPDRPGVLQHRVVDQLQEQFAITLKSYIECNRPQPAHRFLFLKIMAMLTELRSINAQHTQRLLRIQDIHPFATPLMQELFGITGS
Chain of Cytochrome P450 2D6 (Homo sapiens) (P10635 whole entry, looked up): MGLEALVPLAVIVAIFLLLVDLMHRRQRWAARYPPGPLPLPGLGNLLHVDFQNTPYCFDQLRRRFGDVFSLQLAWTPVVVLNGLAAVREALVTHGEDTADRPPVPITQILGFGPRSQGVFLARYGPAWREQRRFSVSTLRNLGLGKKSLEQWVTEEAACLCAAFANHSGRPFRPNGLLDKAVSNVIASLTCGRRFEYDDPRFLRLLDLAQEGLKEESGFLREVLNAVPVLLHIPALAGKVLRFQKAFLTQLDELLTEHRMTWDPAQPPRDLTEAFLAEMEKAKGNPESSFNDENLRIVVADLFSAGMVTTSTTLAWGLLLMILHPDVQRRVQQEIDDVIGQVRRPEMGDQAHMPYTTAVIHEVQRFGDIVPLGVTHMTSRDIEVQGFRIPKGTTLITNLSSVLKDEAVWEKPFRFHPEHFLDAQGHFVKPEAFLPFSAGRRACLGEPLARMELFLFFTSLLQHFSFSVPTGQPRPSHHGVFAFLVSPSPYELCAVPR
Chain of Nuclear receptor subfamily 1 group I member 2 (Rattus norvegicus) (Q9R1A7 whole entry, looked up): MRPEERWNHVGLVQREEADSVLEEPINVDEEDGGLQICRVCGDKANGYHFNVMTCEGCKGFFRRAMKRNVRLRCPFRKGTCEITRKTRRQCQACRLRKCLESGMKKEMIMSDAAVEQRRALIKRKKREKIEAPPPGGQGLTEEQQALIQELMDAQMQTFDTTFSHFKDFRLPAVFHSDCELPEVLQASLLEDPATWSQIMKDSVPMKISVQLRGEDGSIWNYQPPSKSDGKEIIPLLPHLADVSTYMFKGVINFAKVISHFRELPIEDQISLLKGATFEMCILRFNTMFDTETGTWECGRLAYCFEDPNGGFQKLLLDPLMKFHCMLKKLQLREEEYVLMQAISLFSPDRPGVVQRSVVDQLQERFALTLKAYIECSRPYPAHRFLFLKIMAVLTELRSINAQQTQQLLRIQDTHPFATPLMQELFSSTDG

As to `C/C=C(\C)C#N`, the Potency result in test [1], in [2], in test [3], in test [4], in test [5] and in test [9] was “inactive” in each case. The Potency entry in test [10], in test [11], in [13], in test [14] and in test [15] was “inactive” throughout. Further, the result in test [6], in test [7], in [8] and in test [12] was inactive. Besides, in test [16], the Potency is 78.4 µM (active).

Turning to `CC(=O)c1ccccc1O`, the Potency entry in test [1], in test [2], in [3], in test [4], in [5] and in test [9] was “inactive” each time. Besides, the Potency result in test [10], in [11], in test [14], in test [15] and in test [16] was “inactive” throughout. Moreover, the molecule was classed as inactive in [6], in [7], in test [8] and in test [12].

Take `C[C@H](NC(CCc1ccccc1)C(=O)O)C(=O)N1CCC[C@H]1C(=O)O` (some centres undefined): the Potency entry in test [1], in test [2], in test [3], in [4], in [5] and in test [9] was “inactive” in each case. Besides, the Potency entry in test [10], in test [11], in [13], in [14], in test [15] and in test [16] was “inactive” each time. For the same molecule, the call in [6], in [7], in test [8] and in test [12] was inactive.

Regarding `O=C1CCCC(=O)C1`, the Potency entry in test [1], in test [2], in [3], in test [4], in test [5] and in test [9] was “inactive” each time. Also, the Potency result in test [10], in test [11], in test [13], in test [14], in test [15] and in test [16] was “inactive” throughout. Besides, the call in test [6], in test [7], in [8] and in test [12] was inactive.

`O=C[C@H](O)[C@@H](O)[C@H](O)[C@H](O)CO`: the Potency entry in [1], in test [2], in [3], in test [4], in [5] and in test [9] was “inactive” throughout. For the same molecule, the Potency entry in test [10], in test [11], in test [13], in test [14], in [15] and in test [16] was “inactive” in each case. In addition, the call in test [6], in [7] and in test [8] was inactive.

For the molecule `CN1CCCC1`, the Potency entry in [1], in [2], in [3], in test [4], in [5] and in test [9] was “inactive” each time. Also, the Potency entry in [10], in test [14], in [15] and in [16] was “inactive” in each case. For the same molecule, the molecule was classed as inactive in test [6], in test [7], in test [17] and in test [8].

Turning to `CC1=CC(C)C(C=O)CC1` (centres undefined), the Potency result in [1], in [2], in [3], in [4], in test [9] and in test [10] was “inactive” in each case. For the same molecule, the Potency entry in [14], in test [15] and in test [16] was “inactive” throughout. Further, the Potency in [5] was 4.9 µM (active). The outcome in test [6], in test [7], in test [17] and in test [8] was inactive.

As for `CCN(CC)CCNC(=O)c1cc(S(C)(=O)=O)ccc1OC`, the Potency result in [1], in test [2], in test [3], in test [4], in [5] and in test [9] was “inactive” in each case. Further, the Potency result in [10], in [13], in [14], in [19], in [20] and in test [16] was “inactive” throughout. The molecule was called inactive in [6], in test [7], in test [8] and in test [12]. The max activation in [18] was -2.45%. The Potency in [15] was 12.3 µM (active).
